# HT1080-NT tox: kills 2HG-producing HT-1080-NT fibrosarcoma cells; HT-1080-NT fibrosarcoma viability, CellTiter-Glo ATP luminescence, 48 h; Potency, µM (series often up to 46.1 µM), inactives show top-dose activity, negative = less viability, most hits filed as cytotoxic; actives 1.6% (n = 360,000);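 also: NT is the 2HG producing partner of a matched IDH1 knockdown line; 0% = DMSO-treated cells and -100% = media-only wells without cells; nearly all actives have a fitted effect of over 55% in size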
#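 Toxicity toward the 2HG-producing NT line was scored as %Activity, normalised to DMSO and no-cell wells, from CellTiter-Glo luminescence after 48 hours' treatment.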
# HT1080 IDH1KD tx: kills HT-1080 cells with IDH1 knockdown. HT-1080 IDH1 knockdown viability, ATP luminescence, 48 h. Potency, µM (doses to about 46.1 µM), for inactives: at the highest dose activity, negative = toxicity, actives largely listed as cytotoxic. actives 2% (n = 360,000);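 also: 0% = DMSO wells and -100% = cell-free medium wells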
#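 Luminescent ATP read-out (CellTiter-Glo, 10 min at room temperature) after 48 h compound exposure at 37 °C gave viability of IDH1-knockdown HT-1080 cells. Activity was normalised to DMSO and cell-free wells, then fitted as concentration-response curves.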
# KB-V1 cytotox: kills drug-selected multidrug resistant KB-V1 cells; KB-V1 MDR cells viability, CellTiter-Glo, 72 h; Potency, µM (titrated, usually from 46.1 µM), actives largely listed as cytotoxic; actives 3.4% (n = 400,000); AID 1347076; also: nearly all actives have a fitted effect of over 60% in size
#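 Cells of the MDR subline KB-V1 are plated, dosed with compound at multiple concentrations, and incubated 72 h at 37 degrees C; CellTiter-Glo is then added and luminescence read after 10 min.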
# KB-3-1 tox: KB-3-1 parental cell cytotoxicity. Potency, µM (series often up to 46.1 µM), usual class: cytotoxic. actives 1.4% (n = 400,000). KB-3-1 viability, CellTiter-Glo ATP luminescence, 72 h; also: nearly all actives have a fitted effect of over 60% in size
#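 Parental KB-3-1 adenocarcinoma cells in phenol-red-free DMEM with 10% FBS were pin-treated with compounds at several concentrations, incubated 72 h at 37 °C, and viability read by CellTiter-Glo luminescence; concentration-effect curves were fitted after normalization.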
# * marks the source's active call; other numbers are inactive results; i = inactive; ? = inconclusive; · = not tested or not shown; ! = not active in a repeat. In the library only some 5.7% were active in any assay of this set; here they are far more common. Calls follow the shape of the dose curve; as a rule, active = well fitted curve in the direction sought with a large enough effect; inconclusive = small, poorly fitted or top-dose-only effect, or another doubt; inactive = no such curve, though single readings can be large; an effect the other way counts as inactive or inconclusive. Unless noted, % is scaled to controls: 0 for no effect and ±100 for the full control effect; potency is read from the fitted curve at half-maximal effect.
SMILES,HT1080-NT tox,HT1080 IDH1KD tx,KB-V1 cytotox,KB-3-1 tox
Cc1nn(CC(=O)NCc2ccc(F)cc2)c2ccccc12,·,·,i,i
COc1ccc(CN2C(=O)N(c3ccc(C)cc3)C(=O)C2CC(=O)Nc2ccccc2)cc1OC (stereo not drawn),·,·,i,i
COc1ccc(NC(=O)CCCCCN2C(=O)CCC2=O)cc1Cl,11.0%,1.0%,?,i
CCC(C)n1cnc2c(c1=O)c1nc3ccccc3nc1n2Cc1ccc(OC)cc1 (stereo not drawn),?,6.6%,14.6µM*,i
CC(C)CC(N)c1cn([C@@H](CCC(=O)O)C(=O)N2CCNCC2)nn1 (stereo partly drawn),1.9%,8.0%,i,i
COc1cccc(C(=O)CSc2nc3ccccc3n2CC(=O)N2CCOCC2)c1,-0.5%,-13.6%,20.6µM*,i
CCc1cccc(NC(=O)Cn2c(=O)n(-c3ccccc3C)c(=O)c3c2c2cc(C)ccc2n3C)c1,·,·,i,i
CN1C(=O)c2ccccc2Sc2ccc(NC(=O)N3CCN(c4cccc(Cl)c4)CC3)cc21,·,·,i,i
Cc1ccc(S(=O)(=O)Oc2ccccc2-c2ccccc2)cc1,?,16.4µM*,?,?
CC(=O)c1c(C)[nH]c(C(=O)N2CCc3ccccc32)c1C,0.0%,8.3%,i,i
O=C(CSC1=NCCN1)Nc1cccc(C(F)(F)F)c1,0.0%,25.9µM*,i,i
Cc1cccc(N(C(=O)c2nsc(Cl)c2Cl)C(C(=O)NC2CCCC2)c2ccc(O)cc2)c1C (stereo not drawn),-2.1%,-14.3%,20.6µM*,?
Cc1cc(C)cc(NC(=O)Cn2nnc(C(=O)Nc3cc(C)cc(C)c3)c2N)c1,·,·,i,i
Cn1c(=O)c2c(nc(SCc3nc(N)nc(N4CCCCC4)n3)n2C)n(C)c1=O,7.9%,2.2%,14.6µM*,?
CN(C)c1ccc(S(=O)(=O)NCC(=O)NCCOc2ccccc2F)cc1[N+](=O)[O-],-3.9%,-3.9%,i,i
Cc1ncoc1C(=O)N1CCc2c([nH]c3ccccc23)C1c1ccccc1F (stereo not drawn),?,-19.8%,i,i
CC(NNC(=S)N1CCCCCC1)c1ccc2ccccc2n1 (stereo not drawn),23.1µM*,?,i,?
O=C(NNc1nc2ccccc2s1)c1ccc(F)cc1,10.1%,-11.9%,?,i
CCOC(=O)C1CCN(C(c2ccccn2)c2c(C)[nH]c3ccccc23)CC1 (stereo not drawn),?,?,i,18.4µM*
CCOc1ccc2c(ccc(/C=C/c3cc(C)c4cccnc4c3O)[n+]2C)c1,?,23.1µM*,?,?
Cc1nn(-c2nc3ccccc3[nH]2)c(N)c1-c1ccc(Cl)cc1,-11.1%,-24.6%,18.4µM*,?
COc1ccc(Cn2c(SCc3cc(C)ccc3C)nc3cc(OC)c(OC)cc3c2=N)cc1,?,?,11.2µM*,?
CN(C)CCCn1cnc2c(c1=N)C(c1ccccc1)c1ccc3ccccc3c1O2 (stereo not drawn),?,?,i,i
COc1cc(C2c3cc4c(cc3OC(N3CCCCC3)C2C)OCO4)cc(OC)c1O (stereo not drawn),-10.5%,-21.4%,?,?
CN1/C(=C/C=C(/C#N)C(N)=O)C(C)(C)c2ccccc21,5.8µM*,5.8µM*,?,2.59µM*
SMILES,HT1080-NT tox,HT1080 IDH1KD tx,KB-V1 cytotox,KB-3-1 tox
COc1cccc(C(=O)N2N=C(c3ccccc3)CC2(O)C(F)(F)F)c1 (stereo not drawn),8.6%,2.6%,16.4µM*,i
COc1ccc(NC(=O)c2cc3ccccc3o2)cc1OC,?,21.4%,i,i
COc1cc(-c2nc(-c3ccccc3)c(-c3cccs3)[nH]2)cc(OC)c1O,-1.6%,-2.2%,20.6µM*,?
C=CCc1ccccc1OCCSc1nc(-c2cccs2)nc2cc(=O)[nH]n12,·,·,i,?
O=C(NCc1ccccc1Cl)c1cc2ccccc2o1,·,·,i,i
CCOc1ccc(C(=O)Nc2nc3ccccc3[nH]2)cc1OCC,?,-28.2%,5.17µM*,?
O=C(CSc1nnnn1-c1ccc2c(c1)OCO2)NCc1cccs1,-8.0%,-1.7%,i,i
CCOC(=O)c1c(-c2ccccc2)csc1NC(=O)CSc1ccccc1,18.4%,16.9%,18.4µM*,i
CC(=O)c1c(C)nc2sc3c(=N)n(N)cnc3c2c1-c1ccc(Cl)cc1,3.7%,1.6%,18.4µM*,?
CCCCNC1=CC(=O)C(=O)c2ccccc21,-5.2%,23.1µM*,i,i
Cc1ccc(-c2[nH]ncc2CNCCc2cnn(-c3ccccc3)c2)cc1C,18.4µM*,?,i,?
COc1ccc(/C=C2\CCc3ccccc3C2=O)cc1O,2.31µM*,4.11µM*,5.17µM*,3.66µM*
COc1ccccc1-n1c(SCC(=O)Nc2ccc3c(c2)OCO3)nc2c(c1=O)SCC2,-3.3%,-1.8%,7.31µM*,i
CCOc1ccc(Nc2cc(C)nc3ccc(C)cc23)cc1,29.1µM*,?,?,?
NC(=O)c1cn(-c2ccccc2)nc1-c1cc2ccccc2oc1=O,0.4%,2.1%,i,i
O=C(CCC(=O)N1CCN(c2ccccc2)CC1)Nc1nnc(C2CCCCC2)s1,3.8%,12.6%,i,i
Cc1nc(NCc2ccco2)c2c(C)c(C)sc2n1,5.62µM*,2.82µM*,?,11.6µM*
Cc1ccc(CCNC(=O)c2cc3ccccn3n2)cc1,·,·,i,i
COc1ccc(-c2cc(CNC(=O)CN(C)Cc3ccccc3)on2)cc1,-3.5%,-4.3%,2.59µM*,i
CCCCNC(=O)c1cccc(NC(=O)c2nsc3ccccc23)c1,·,·,i,i
Cc1ccccc1-c1nc(CS(=O)(=O)CC(=O)NCCCc2ccccc2)c(C)o1,·,·,i,i
COc1cc(C2C3=C(COC3=O)Oc3cc4c(cc32)OCO4)cc(OC)c1OC (stereo not drawn),0.103µM*,?,0.103µM*!,0.581µM*
CN1CCN(C(=O)CCN2C(=O)/C(=C/c3ccc(F)cc3)SC2=S)CC1,-6.9%,-10.3%,i,20.6µM*
CC(C(=O)N1CCc2ccccc21)N1CCc2ccccc2C1 (stereo not drawn),-7.4%,-23.7%,14.6µM*,i
COc1ccc(NC(=O)CC2C(=O)N(c3cccc(OC)c3)C(=O)N2CCc2cccs2)cc1 (stereo not drawn),·,·,i,i
Cc1nc2c3cc(F)ccc3n(Cc3ccccc3F)c2s1,20.6µM*,18.4µM*,?,?
O=C(O)C1CCCC1,·,·,i,?
CC(C)CCNC(=O)C1CCN(Cc2cccc(OCc3ccccc3)c2)CC1,?,23.1µM*,i,i
CCN(CCNC(=O)C1CCN(Cc2nc(-c3cccc(Cl)c3)oc2C)CC1)c1ccccc1,-14.0%,-24.3%,2.59µM*,?
Cc1nonc1C(=O)N/N=C/c1ccc(O)cc1O,?,2.06µM*,?,?

# Bioassay records from PubChem.
